Records with an inconclusive call do not appear. Active and inactive are the calls of the source. Unless noted, calls follow the shape of the dose curve; as a rule, active = well fitted curve in the direction sought with a large enough effect; inconclusive = small, poorly fitted or top-dose-only effect, or another doubt; inactive = no such curve, though single readings can be large; an effect the other way counts as inactive or inconclusive.
How the values were obtained:
[1] = target: ATP-dependent 6-phosphofructokinase (Trypanosoma brucei brucei) (UniProt O15648); assay: qHTS Assay to Find Inhibitors of T. brucei phosphofructokinase: hit validation (AID 492961);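 also: luminescence reports ADP formed as PFK phosphorylates fructose-6-phosphate with ATP; % is scaled to controls: 0 for no effect and ±100 for the full control effect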
Method in brief: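 ADP-Glo luminescence read-out of ADP formed by 1.25 nM PFK from 0.1 mM ATP and 0.5 mM F6P (TEA pH 8.0, 45 min, RT). Compounds titrated; activity normalized to no-enzyme and full-enzyme controls.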

[2] = target: Ubiquitin carboxyl-terminal hydrolase 1 (Homo sapiens) (UniProt O94782); assay: Inhibitors of USP1/UAF1: Pilot qHTS (AID 504865);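 also: rhodamine fluorescence freed from ubiquitin-rhodamine substrate followed over time; top concentration of the series differs between compounds; % is scaled to controls: 0 for no effect and ±100 for the full control effect; nearly all actives have a fitted effect of over 35% in size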
Method in brief: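 Deubiquitinase activity followed as kinetic rhodamine fluorescence release from 150 nM Ub-Rho. 1 nM USP1/UAF1 with compound, after 15 min room-temperature preincubation, in HEPES pH 7.8 buffer containing TCEP, EDTA, BSA and Tween-20.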

[3] = target: Luciferin 4-monooxygenase (Photinus pyralis) (UniProt P08659); assay: Biochemical firefly luciferase enzyme assay for NPC (AID 624030);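 also: purified P. pyralis luciferase at 10 nM with luciferin and ATP substrate; 0% = DMSO and -100% = full luciferase inhibition by PTC124 control; nearly all actives have a fitted effect of over 70% in size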
Method in brief: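 Direct inhibition of firefly luciferase enzyme (10 nM final, 50 mM Tris Acetate) assessed by luminescence within 5 minutes. Percent activity scaled between DMSO and PTC124 positive control, with concentration-effect curves classified by fit quality and response.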

[4] = S16 Schwann cell viability assay (CellTiter-Glo assay) (AID 624031);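 also: native untransfected S16 rat Schwann cells; cellular ATP luminescence as a viability measure; plate controls were DMSO-treated cells for no effect and cell-free wells for full effect; nearly all actives have a fitted effect of over 70% in size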
Method in brief: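 Cells were seeded at 500-750 per well in phenol red-free DMEM with 10% FBS and left overnight. Compounds or DMSO were pinned in, incubation ran 24 h at 37 °C/5% CO2, then CellTiter-Glo reagent was added and luminescence measured.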

[5] = S16 Schwann cell PMP22 intronic element beta-lactamase assay (AID 624044; calls by dose curve; also: potency is read from the fitted curve at half-maximal effect; nearly all actives have a fitted effect of over 15% in size)
Method in brief: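 Rat S16 Schwann cells with beta-Lac driven by a PMP22 intronic element, compound-treated 24 h at 37 °C. LiveBLAzer FRET B/G read: 460 nm normalized to potassium clavulanate vs DMSO; 535 nm FRET as viability; concentration-effect curves classified.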

[6] = target: Furin (Homo sapiens) (UniProt P09958); assay: Furin counterscreen qHTS for Zika virus inhibitors (AID 1347149);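 also: purified recombinant full-length human furin enzyme at 5 nM; fluorescence gain from furin cutting a BOC-RVRR-AMC peptide substrate over 15 min; top concentration of the series differs between compounds; plate controls were no-inhibitor control for no effect and no-enzyme control for full effect; nearly all actives have a fitted effect of over 70% in size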
Method in brief: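 Fluorogenic cleavage of BOC-RVRR-AMC (2 microM final, Km ~15 µM) was monitored (ex 340, em 450 nm) at 37C after 15 min RT preincubation of 5 nM furin with compounds in HEPES pH 7.0 buffer with CaCl2 and Triton X-100. Percent inhibition was fitted to a 4-parameter Hill curve.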

[7] = tested on: Zika virus NS2B-NS3 protease (unlinked); assay: Optimization of GU AMC qHTS for Zika virus inhibitors: Unlinked NS2B-NS3 protease assay (AID 1347151);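 also: 0% = no-inhibitor control and -100% = no-enzyme control; nearly all actives have a fitted effect of over 80% in size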
Method in brief: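 Fluorescence gain (340/450 nm) over 15 min at room temperature, ~20% conversion, gave percent inhibition fitted to a 4-parameter Hill equation; enzyme was unlinked NS2B-NS3 (25 nM final), pH 8.0 Tris buffer.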

[8] = Vero cells viability qHTS for Zika virus inhibitors (AID 1347167); also: % is scaled to controls: 0 for no effect and ±100 for the full control effect
Method in brief: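 Compounds were tested in concentration series on cells grown in DMEM containing 4% FBS. After 24 to 48 hours, cellular ATP was measured by luminescence with CellTiter Glo.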

[9] = qHTS profiling for inhibitors of Plasmodium falciparum proliferation (AID 504749); also: nearly all actives have a fitted effect of over 60% in size; also: potency is read from the fitted curve at half-maximal effect;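 as to activity, negative = inhibition: 0% = DMSO vehicle and full inhibition = artemisinin control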; details: P. falciparum in erythrocytes, SYBR Green DNA, 72 h, at 28.7 µM (top of the series)
Method in brief: (§1)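 Infected RBCs, 0.3% parasitemia/2.5% Hct final; cpd 72 h, 37 C, 5% CO2; lysis buffer with saponin/triton/SYBR Green I, o/n RT dark; FI 485/535; norm. to artemisinin (0.29 uM) and DMSO.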

[10] = tested on: 3D7; assay: as above; details: P. falciparum in erythrocytes, SYBR Green DNA, 72 h; series mostly up to 28.7 µM
Method in brief: as §1

[11] = tested on: AS120; assay: as above; details: P. falciparum in erythrocytes, SYBR Green DNA, 72 h; series mostly up to 28.7 µM
Method in brief: as §1

[12] = tested on: ATS95; assay: as above; details: P. falciparum in erythrocytes, SYBR Green DNA, 72 h; series mostly up to 28.7 µM
Method in brief: as §1

[13] = tested on: C2A; assay: as above; details: P. falciparum in erythrocytes, SYBR Green DNA, 72 h; series mostly up to 28.7 µM
Method in brief: as §1

[14] = tested on: CP185; assay: as above; details: P. falciparum in erythrocytes, SYBR Green DNA, 72 h; series mostly up to 28.7 µM
Method in brief: as §1

[15] = tested on: CP191; assay: as above; details: P. falciparum in erythrocytes, SYBR Green DNA, 72 h; series mostly up to 28.7 µM
Method in brief: as §1

[16] = tested on: CP192; assay: as above; details: P. falciparum in erythrocytes, SYBR Green DNA, 72 h; series mostly up to 28.7 µM
Method in brief: as §1

[17] = tested on: CP201; assay: as above; details: P. falciparum in erythrocytes, SYBR Green DNA, 72 h; series mostly up to 28.7 µM
Method in brief: as §1

[18] = tested on: CP211; assay: as above; details: P. falciparum in erythrocytes, SYBR Green DNA, 72 h; series mostly up to 28.7 µM
Method in brief: as §1

[19] = tested on: CP215; assay: as above; details: P. falciparum in erythrocytes, SYBR Green DNA, 72 h; series mostly up to 28.7 µM
Method in brief: as §1

[20] = tested on: CP237; assay: as above; details: P. falciparum in erythrocytes, SYBR Green DNA, 72 h; series mostly up to 28.7 µM
Method in brief: as §1

[21] = tested on: CP238; assay: as above; details: P. falciparum in erythrocytes, SYBR Green DNA, 72 h; series mostly up to 28.7 µM
Method in brief: as §1

[22] = tested on: CP247; assay: as above; details: P. falciparum in erythrocytes, SYBR Green DNA, 72 h; series mostly up to 28.7 µM
Method in brief: as §1

[23] = tested on: CP250; assay: as above; details: P. falciparum in erythrocytes, SYBR Green DNA, 72 h; series mostly up to 28.7 µM
Method in brief: as §1

[24] = tested on: CP252; assay: as above; details: P. falciparum in erythrocytes, SYBR Green DNA, 72 h; series mostly up to 28.7 µM
Method in brief: as §1

[25] = tested on: CP256; assay: as above; details: P. falciparum in erythrocytes, SYBR Green DNA, 72 h; series mostly up to 28.7 µM
Method in brief: as §1

[26] = tested on: CP262; assay: as above; details: P. falciparum in erythrocytes, SYBR Green DNA, 72 h; series mostly up to 28.7 µM
Method in brief: as §1

[27] = tested on: CP266; assay: as above; details: P. falciparum in erythrocytes, SYBR Green DNA, 72 h; series mostly up to 28.7 µM
Method in brief: as §1

[28] = tested on: CP269; assay: as above; details: P. falciparum in erythrocytes, SYBR Green DNA, 72 h; series mostly up to 28.7 µM
Method in brief: as §1

[29] = tested on: CP291; assay: as above; details: P. falciparum in erythrocytes, SYBR Green DNA, 72 h; series mostly up to 28.7 µM
Method in brief: as §1

[30] = tested on: CP305; assay: as above; details: P. falciparum in erythrocytes, SYBR Green DNA, 72 h; series mostly up to 28.7 µM
Method in brief: as §1

[31] = tested on: CP315; assay: as above; details: P. falciparum in erythrocytes, SYBR Green DNA, 72 h; series mostly up to 28.7 µM
Method in brief: as §1

[32] = tested on: CP325; assay: as above; details: P. falciparum in erythrocytes, SYBR Green DNA, 72 h; series mostly up to 28.7 µM
Method in brief: as §1

[33] = tested on: CP329; assay: as above; details: P. falciparum in erythrocytes, SYBR Green DNA, 72 h; series mostly up to 28.7 µM
Method in brief: as §1

[34] = tested on: DFO2036; assay: as above; details: P. falciparum in erythrocytes, SYBR Green DNA, 72 h; series mostly up to 28.7 µM
Method in brief: as §1

[35] = tested on: DIV30; assay: as above; details: P. falciparum in erythrocytes, SYBR Green DNA, 72 h; series mostly up to 28.7 µM
Method in brief: as §1

[36] = tested on: Dd2; assay: as above; details: P. falciparum in erythrocytes, SYBR Green DNA, 72 h; series mostly up to 28.7 µM
Method in brief: as §1

[37] = tested on: ECU; assay: as above; details: P. falciparum in erythrocytes, SYBR Green DNA, 72 h; series mostly up to 28.7 µM
Method in brief: as §1

[38] = tested on: FAB9; assay: as above; details: P. falciparum in erythrocytes, SYBR Green DNA, 72 h; series mostly up to 28.7 µM
Method in brief: as §1

[39] = tested on: HB3; assay: as above; details: P. falciparum in erythrocytes, SYBR Green DNA, 72 h; series mostly up to 28.7 µM
Method in brief: as §1

[40] = tested on: JCK; assay: as above; details: P. falciparum in erythrocytes, SYBR Green DNA, 72 h; series mostly up to 28.7 µM
Method in brief: as §1

[41] = tested on: PC15; assay: as above; details: P. falciparum in erythrocytes, SYBR Green DNA, 72 h; series mostly up to 28.7 µM
Method in brief: as §1

[42] = tested on: PC26; assay: as above; details: P. falciparum in erythrocytes, SYBR Green DNA, 72 h; series mostly up to 28.7 µM
Method in brief: as §1

[43] = tested on: PC49; assay: as above; details: P. falciparum in erythrocytes, SYBR Green DNA, 72 h; series mostly up to 28.7 µM
Method in brief: as §1

[44] = tested on: SC27B; assay: as above; details: P. falciparum in erythrocytes, SYBR Green DNA, 72 h; series mostly up to 28.7 µM
Method in brief: as §1

[45] = tested on: TAB113; assay: as above; details: P. falciparum in erythrocytes, SYBR Green DNA, 72 h; series mostly up to 28.7 µM
Method in brief: as §1

[46] = tested on: TAB165; assay: as above; details: P. falciparum in erythrocytes, SYBR Green DNA, 72 h; series mostly up to 28.7 µM
Method in brief: as §1

[47] = tested on: W2; assay: as above; details: P. falciparum in erythrocytes, SYBR Green DNA, 72 h; series mostly up to 28.7 µM
Method in brief: as §1

Chain of ATP-dependent 6-phosphofructokinase (Trypanosoma brucei brucei) (O15648 whole entry, looked up): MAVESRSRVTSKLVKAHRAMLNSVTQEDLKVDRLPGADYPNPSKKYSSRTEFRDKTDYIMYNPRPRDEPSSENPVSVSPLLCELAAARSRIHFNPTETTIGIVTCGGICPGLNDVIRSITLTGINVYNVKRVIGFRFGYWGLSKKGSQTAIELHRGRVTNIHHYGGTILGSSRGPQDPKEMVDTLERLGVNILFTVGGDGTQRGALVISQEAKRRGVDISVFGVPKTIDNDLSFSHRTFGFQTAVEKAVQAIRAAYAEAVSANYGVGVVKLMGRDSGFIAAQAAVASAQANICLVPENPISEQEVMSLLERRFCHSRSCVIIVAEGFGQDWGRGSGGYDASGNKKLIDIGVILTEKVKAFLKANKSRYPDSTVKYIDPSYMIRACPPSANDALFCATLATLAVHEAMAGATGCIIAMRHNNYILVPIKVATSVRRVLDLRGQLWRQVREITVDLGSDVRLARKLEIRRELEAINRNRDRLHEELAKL
Chain of Furin (Homo sapiens) (P09958 whole entry, looked up): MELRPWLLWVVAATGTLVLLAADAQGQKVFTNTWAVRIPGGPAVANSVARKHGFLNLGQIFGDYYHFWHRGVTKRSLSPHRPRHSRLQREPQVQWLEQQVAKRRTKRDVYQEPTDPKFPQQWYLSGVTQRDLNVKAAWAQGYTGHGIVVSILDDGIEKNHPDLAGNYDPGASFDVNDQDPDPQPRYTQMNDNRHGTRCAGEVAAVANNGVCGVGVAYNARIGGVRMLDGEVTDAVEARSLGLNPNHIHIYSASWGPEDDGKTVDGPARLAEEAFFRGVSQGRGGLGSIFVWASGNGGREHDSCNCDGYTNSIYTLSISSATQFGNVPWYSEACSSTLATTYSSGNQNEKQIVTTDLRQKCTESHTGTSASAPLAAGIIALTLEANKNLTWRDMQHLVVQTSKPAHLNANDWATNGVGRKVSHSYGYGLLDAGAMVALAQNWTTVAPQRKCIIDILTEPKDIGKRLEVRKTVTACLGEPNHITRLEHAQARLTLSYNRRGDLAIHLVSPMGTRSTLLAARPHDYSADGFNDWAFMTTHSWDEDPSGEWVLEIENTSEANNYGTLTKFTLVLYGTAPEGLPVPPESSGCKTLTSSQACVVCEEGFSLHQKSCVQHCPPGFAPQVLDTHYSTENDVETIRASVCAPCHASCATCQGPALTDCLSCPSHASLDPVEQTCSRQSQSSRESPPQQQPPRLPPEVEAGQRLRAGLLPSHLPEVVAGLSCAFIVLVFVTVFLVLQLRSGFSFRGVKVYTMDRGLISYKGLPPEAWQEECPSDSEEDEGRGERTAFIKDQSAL
Chain of Luciferin 4-monooxygenase (Photinus pyralis) (P08659 whole entry, looked up): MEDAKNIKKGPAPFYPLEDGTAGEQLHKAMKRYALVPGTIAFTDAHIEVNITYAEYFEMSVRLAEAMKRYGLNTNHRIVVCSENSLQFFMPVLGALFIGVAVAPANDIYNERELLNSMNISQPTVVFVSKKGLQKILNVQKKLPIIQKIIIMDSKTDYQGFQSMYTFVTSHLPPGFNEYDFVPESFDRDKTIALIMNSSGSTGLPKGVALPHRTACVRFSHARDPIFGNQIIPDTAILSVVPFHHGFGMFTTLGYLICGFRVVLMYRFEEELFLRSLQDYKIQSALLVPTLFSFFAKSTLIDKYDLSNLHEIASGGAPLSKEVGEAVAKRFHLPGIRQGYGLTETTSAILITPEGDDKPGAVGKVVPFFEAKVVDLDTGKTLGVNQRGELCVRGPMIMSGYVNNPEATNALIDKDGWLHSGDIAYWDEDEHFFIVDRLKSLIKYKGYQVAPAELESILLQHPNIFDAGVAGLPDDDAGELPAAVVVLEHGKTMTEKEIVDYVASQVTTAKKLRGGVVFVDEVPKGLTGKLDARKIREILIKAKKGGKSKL
Chain of Ubiquitin carboxyl-terminal hydrolase 1 (Homo sapiens) (O94782 whole entry, looked up): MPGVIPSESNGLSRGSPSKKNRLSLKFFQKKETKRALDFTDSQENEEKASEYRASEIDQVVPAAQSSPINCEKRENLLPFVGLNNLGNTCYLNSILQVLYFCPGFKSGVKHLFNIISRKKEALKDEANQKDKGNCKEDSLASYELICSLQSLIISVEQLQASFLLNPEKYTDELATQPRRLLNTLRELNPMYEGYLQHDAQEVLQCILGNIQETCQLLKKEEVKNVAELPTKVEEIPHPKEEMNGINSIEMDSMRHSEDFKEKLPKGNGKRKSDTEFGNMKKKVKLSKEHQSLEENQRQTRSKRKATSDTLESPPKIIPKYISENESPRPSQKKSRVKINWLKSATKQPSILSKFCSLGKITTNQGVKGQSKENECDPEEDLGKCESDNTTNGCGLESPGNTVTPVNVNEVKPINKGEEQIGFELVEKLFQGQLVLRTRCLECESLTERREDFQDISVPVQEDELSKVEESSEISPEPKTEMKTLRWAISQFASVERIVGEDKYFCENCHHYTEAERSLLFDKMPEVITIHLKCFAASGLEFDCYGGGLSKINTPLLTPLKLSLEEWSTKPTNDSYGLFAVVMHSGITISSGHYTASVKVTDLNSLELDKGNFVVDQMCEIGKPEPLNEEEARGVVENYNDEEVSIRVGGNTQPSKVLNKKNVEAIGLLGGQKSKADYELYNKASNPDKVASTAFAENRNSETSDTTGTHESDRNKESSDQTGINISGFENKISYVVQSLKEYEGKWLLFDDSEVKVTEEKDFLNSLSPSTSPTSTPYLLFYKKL

O=C1c2cccc3c2[C@@H](CCC3)CN1[C@@H]1CN2CCC1CC2
inactive: outcome [1] | Potency [2] | Potency [3] | outcome [4] | Potency [6] | Potency [7] | Potency [8] | activity, negative = inhibition ([9]; parasite line A) -7.65% | activity, negative = inhibition ([9]; parasite line B) 6.33% | Potency [10] | Potency [11] | Potency [12] | Potency [13] | Potency [14] | Potency [15] | Potency [16] | Potency [17] | Potency [18] | Potency [19] | Potency [21] | Potency [22] | Potency [23] | Potency [24] | Potency [25] | Potency [26] | Potency [27] | Potency [28] | Potency [29] | Potency [30] | Potency [31] | Potency [32] | Potency [33] | Potency [34] | Potency [35] | Potency [37] | Potency [38] | Potency [39] | Potency [40] | Potency [41] | Potency [42] | Potency [43] | Potency [44] | Potency [45] | Potency [46]
active: Potency [5] 11.2 µM | Potency [20] 10 µM | Potency [36] 12.6 µM | Potency [47] 6.75 µM
